According to the supplement of paper PMC12350171:
Where a name gives a salt, the structure may show the parent alone. Values without a mark were called inactive.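 Rule for the calls: active = normalised median growth AUC below 0.1 of DMSO control; inactive = AUC 0.1 or higher.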
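Note: active when median AUC fell below 0.1.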

What follows are compounds tested on P. vulgatus RND KO (assay: growth AUC normalised to DMSO control (median) (fraction of control); higher = less growth inhibition, active = hit call of the paper). Conditions: 20 µM.
Summary of the method: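 Strains were passaged twice overnight without oxygen, then grown in mGAM in 96-well plates with each approved-drug library compound at 20 μM and 1% DMSO, starting at OD578 0.01. OD578 was read hourly for 24 h inside an anaerobic incubator. Curves were truncated at entry into stationary phase, and the trapezoidal-rule area under the curve was normalised to same-plate vehicle wells. The value is the median across three biological replicates.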
`C[C@@H]1C[C@H]2[C@@H]3C[C@H](F)C4=CC(=O)C=C[C@]4(C)[C@@]3(F)[C@@H](O)C[C@]2(C)[C@@]1(O)C(=O)COC(=O)C(C)(C)C` [Flumethasone pivalate] was tested, and the “growth AUC normalised to DMSO control” value was 0.995. In the case of `CC(C)[C@H](N)C(=O)OCC(CO)OCn1cnc2c(=O)nc(N)[nH]c21` (stereo not given in full) [Valganciclovir hydrochloride], the “growth AUC normalised to DMSO control” value is reported as 1.04. For `CC(=O)OC(C)OC(=O)C(C)c1ccc(-c2ccccc2)c(F)c1` (stereo not given) [Flurbiprofen axetil], the “growth AUC normalised to DMSO control” value was 1.09. `CO[C@@H]1[C@@H](OC(N)=O)[C@@H](O)[C@H](Oc2ccc3c(O)c(NC(=O)c4ccc(O)c(CC=C(C)C)c4)c(=O)oc3c2C)OC1(C)C` [Novobiocin sodium salt] was tested, and the “growth AUC normalised to DMSO control” value was 0.0285 (active). In the case of `CC1=C(C)C(=O)C(C(CCCCCC(=O)O)c2ccccc2)=C(C)C1=O` (stereo not given) [Seratrodast], the “growth AUC normalised to DMSO control” value is reported as 0.944. `Cc1ccc(O)c([C@H](CCN(C(C)C)C(C)C)c2ccccc2)c1` [Tolterodine tartrate] was tested, and the “growth AUC normalised to DMSO control” value was 1.01. `CC1CC(OC(=O)C(O)c2ccccc2)CC(C)(C)C1` (stereo not given) [Cyclandelate] was tested, and the “growth AUC normalised to DMSO control” value was 0.983. In the case of `CC(C)=CCOc1ccc(/C=C/C(=O)c2ccc(OCC=C(C)C)cc2OCC(=O)O)cc1` [Sofalcone], the “growth AUC normalised to DMSO control” value is reported as 0.914. In the case of `C=CC[C@@H]1/C=C(\C)C[C@H](C)C[C@H](OC)[C@H]2O[C@@](O)(C(=O)C(=O)N3CCCC[C@H]3C(=O)O[C@H](/C(C)=C/[C@@H]3CC[C@@H](O)[C@H](OC)C3)[C@H](C)[C@@H](O)CC1=O)[C@H](C)C[C@@H]2OC` [Tacrolimus Monohydrate], the “growth AUC normalised to DMSO control” value is reported as 1. For `CO[C@@]12[C@H](COC(N)=O)C3=C(C(=O)C(C)=C(N)C3=O)N1C[C@@H]1N[C@@H]12` [Mitomycin C], the “growth AUC normalised to DMSO control” value was 0.0125 (active). With `C=C(NC(=O)C(=C)NC(=O)c1csc(C2=N[C@@H]3c4csc(n4)[C@H]4NC(=O)c5csc(n5)[C@H]([C@](C)(O)[C@@H](C)O)NC(=O)[C@H]5CSC(=N5)/C(=C/C)NC(=O)[C@H]([C@@H](C)O)NC(=O)c5csc(n5)[C@]3(CC2)NC(=O)[C@H](C)NC(=O)C(=C)NC(=O)[C@H](C)NC(=O)[C@H]([C@@H](C)CC)N[C@@H]2C=Cc3c([C@H](C)O)cc(nc3[C@H]2O)C(=O)O[C@@H]4C)n1)C(N)=O` [Thiostrepton] the “growth AUC normalised to DMSO control” value was 0.0151 (active). For `CCN(CC)CCOCCOC(=O)C(CC)(CC)c1ccccc1` [Oxeladin citrate], the “growth AUC normalised to DMSO control” value was 1. In the case of `C=CCOc1ccc(CC(=O)O)cc1Cl` [Alclofenac], the “growth AUC normalised to DMSO control” value is reported as 1.06. In the case of `O=C(O)c1ccccc1Nc1cc(Cl)ccc1C(=O)O` [Lobenzarit disodium], the “growth AUC normalised to DMSO control” value is reported as 0.992. For `NS(=O)(=O)c1cc2c(cc1Cl)NC(Cc1ccccc1)NS2(=O)=O` (stereo not given) [Benzylhydrochlorothiazide], the “growth AUC normalised to DMSO control” value was 1.08. `CC(C)(C)NC(=O)[C@@H]1CN(Cc2cccnc2)CCN1C[C@@H](O)C[C@@H](Cc1ccccc1)C(=O)N[C@H]1c2ccccc2C[C@H]1O` [Indinavir sulfate] was tested, and the “growth AUC normalised to DMSO control” value was 1. With `CCCCOCCOCCOCc1cc2c(cc1CCC)OCO2` [Piperonyl butoxide] the “growth AUC normalised to DMSO control” value was 1.08. With `CC(=O)Nc1c(I)c(NC(C)=O)c(I)c(C(=O)O)c1I` [Diatrizoic acid dihydrate] the “growth AUC normalised to DMSO control” value was 0.922. `NC(=O)c1ncn([C@@H]2O[C@H](CO)[C@@H](O)[C@H]2O)c1O` [Mizoribine] was tested, and the “growth AUC normalised to DMSO control” value was 1.04. For `CCN1CCN(Cc2ccc(Nc3ncc(F)c(-c4cc(F)c5nc(C)n(C(C)C)c5c4)n3)nc2)CC1` [Abemaciclib], the “growth AUC normalised to DMSO control” value was 0.994. In the case of `OC[C@H]1O[C@H](O[C@H]2O[C@H](CO)[C@@H](O)[C@H](O)[C@H]2O)[C@H](O)[C@@H](O)[C@@H]1O` [Trehalose dihydrate], the “growth AUC normalised to DMSO control” value is reported as 1. In the case of `O=C(O)CSCC(=O)NC1CCSC1=O` (stereo not given) [Erdosteine], the “growth AUC normalised to DMSO control” value is reported as 1.02. `Cc1nc(C)c(Cl)c(O)c1Cl` [Clopidol] was tested, and the “growth AUC normalised to DMSO control” value was 1.01. In the case of `CCOC(=O)[C@H](CCc1ccccc1)N[C@@H](C)C(=O)N(CC(=O)O)C1Cc2ccccc2C1` [Delapril Hydrochloride], the “growth AUC normalised to DMSO control” value is reported as 1. In the case of `Cc1cc2nc3c(=O)[nH]c(=O)nc-3n(C[C@H](O)[C@H](O)[C@H](O)CO)c2cc1C` [Riboflavine], the “growth AUC normalised to DMSO control” value is reported as 1.11.
